Results published in the supplement of paper PMC11732987, “Enantioselective OTUD7B fragment discovery through chemoproteomics screening and high-throughput optimisation” (Communications Chemistry, 2025).

Key:
Assay in all cases: log2 ratio of Biotin-Ahx-Ub-VS probe labelling (fragment/DMSO); higher = less target engagement (more negative = stronger competition), active = hit call of the paper (q ≤ 0.05, log2 ratio ≤ -1)
Details in all cases: compound concentration: 200 uM; treatment time: 3 h
USP19 = target: T1, USP19 (UniProt O94966)
T1 sequence (whole entry): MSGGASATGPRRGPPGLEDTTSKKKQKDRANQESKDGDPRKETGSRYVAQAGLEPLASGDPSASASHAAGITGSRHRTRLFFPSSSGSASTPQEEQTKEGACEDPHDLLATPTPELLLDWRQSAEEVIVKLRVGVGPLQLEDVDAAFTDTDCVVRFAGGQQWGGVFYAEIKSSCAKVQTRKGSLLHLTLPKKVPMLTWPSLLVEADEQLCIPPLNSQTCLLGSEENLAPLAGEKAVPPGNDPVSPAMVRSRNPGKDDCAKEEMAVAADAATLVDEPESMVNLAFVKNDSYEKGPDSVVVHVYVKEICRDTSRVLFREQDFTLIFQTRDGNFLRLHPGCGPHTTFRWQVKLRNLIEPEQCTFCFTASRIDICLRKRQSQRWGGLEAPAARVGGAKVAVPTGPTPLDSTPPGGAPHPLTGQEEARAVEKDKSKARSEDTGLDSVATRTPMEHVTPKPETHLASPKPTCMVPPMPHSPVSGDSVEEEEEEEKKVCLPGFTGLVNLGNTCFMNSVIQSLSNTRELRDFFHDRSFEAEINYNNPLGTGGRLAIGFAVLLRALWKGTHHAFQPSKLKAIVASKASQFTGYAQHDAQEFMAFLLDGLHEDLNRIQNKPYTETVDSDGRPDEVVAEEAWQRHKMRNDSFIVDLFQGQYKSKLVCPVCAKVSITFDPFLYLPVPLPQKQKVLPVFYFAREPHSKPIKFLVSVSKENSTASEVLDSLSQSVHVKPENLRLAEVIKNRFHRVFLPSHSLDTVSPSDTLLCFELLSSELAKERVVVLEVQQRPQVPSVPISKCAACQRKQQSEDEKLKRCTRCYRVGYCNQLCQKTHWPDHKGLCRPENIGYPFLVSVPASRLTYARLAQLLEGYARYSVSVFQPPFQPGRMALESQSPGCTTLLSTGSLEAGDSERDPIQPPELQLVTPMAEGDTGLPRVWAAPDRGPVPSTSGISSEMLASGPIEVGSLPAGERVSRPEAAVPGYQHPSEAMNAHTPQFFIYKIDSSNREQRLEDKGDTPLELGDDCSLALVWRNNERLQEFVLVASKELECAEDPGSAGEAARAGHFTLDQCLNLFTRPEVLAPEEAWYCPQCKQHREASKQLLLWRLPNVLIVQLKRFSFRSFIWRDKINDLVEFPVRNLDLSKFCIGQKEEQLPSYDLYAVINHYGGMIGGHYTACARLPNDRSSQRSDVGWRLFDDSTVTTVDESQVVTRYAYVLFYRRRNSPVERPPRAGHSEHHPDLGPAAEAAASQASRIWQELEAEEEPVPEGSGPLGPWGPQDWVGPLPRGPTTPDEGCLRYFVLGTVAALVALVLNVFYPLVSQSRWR
How it was run: (§1)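 Triplicate samples of HEK293T lysate, 495 µg each, received fragment at 200 µM or vehicle for 3 h, followed by Biotin-Ahx-Ub-VS (0.5 µM final) for 1 h. After NeutrAvidin enrichment of labelled DUBs and LysC/trypsin digestion, peptides were run by diaPASEF LC-MS/MS. The values are average log2 fragment/vehicle ratios from global-median-normalised Spectronaut label-free quantities, tested by unpaired t-test on proteins having ≥2 unique peptides.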

USP24 = USP24 (UniProt Q9UPU5)
How it was run: as §1

USP25 = target: T2, USP25 (UniProt Q9UHP3)
T2 sequence (whole entry): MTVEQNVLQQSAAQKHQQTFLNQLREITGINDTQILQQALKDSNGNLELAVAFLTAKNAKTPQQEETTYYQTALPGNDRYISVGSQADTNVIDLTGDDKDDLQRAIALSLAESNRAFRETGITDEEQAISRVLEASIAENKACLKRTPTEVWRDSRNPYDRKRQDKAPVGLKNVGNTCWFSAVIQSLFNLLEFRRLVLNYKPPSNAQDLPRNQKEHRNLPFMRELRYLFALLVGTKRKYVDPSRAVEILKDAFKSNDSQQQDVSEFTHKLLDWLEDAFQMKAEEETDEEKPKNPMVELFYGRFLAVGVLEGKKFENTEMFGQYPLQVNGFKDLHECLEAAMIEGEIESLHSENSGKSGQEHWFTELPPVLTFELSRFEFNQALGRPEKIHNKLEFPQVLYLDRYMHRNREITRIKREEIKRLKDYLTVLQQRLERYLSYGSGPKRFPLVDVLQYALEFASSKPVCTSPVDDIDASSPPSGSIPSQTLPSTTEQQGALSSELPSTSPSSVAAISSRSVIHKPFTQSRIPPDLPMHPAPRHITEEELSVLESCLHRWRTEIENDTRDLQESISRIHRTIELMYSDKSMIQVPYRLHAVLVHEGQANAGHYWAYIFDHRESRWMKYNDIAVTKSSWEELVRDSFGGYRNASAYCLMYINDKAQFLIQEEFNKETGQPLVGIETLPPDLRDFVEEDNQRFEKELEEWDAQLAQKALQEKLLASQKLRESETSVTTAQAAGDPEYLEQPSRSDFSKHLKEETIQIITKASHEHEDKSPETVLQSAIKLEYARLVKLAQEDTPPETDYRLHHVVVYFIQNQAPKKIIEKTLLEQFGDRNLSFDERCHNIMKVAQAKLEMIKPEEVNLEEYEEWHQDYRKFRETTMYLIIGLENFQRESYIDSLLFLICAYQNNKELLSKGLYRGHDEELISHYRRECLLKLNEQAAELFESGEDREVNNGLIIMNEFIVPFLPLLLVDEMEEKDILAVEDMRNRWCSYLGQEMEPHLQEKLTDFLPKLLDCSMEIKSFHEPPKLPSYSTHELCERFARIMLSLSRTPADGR
How it was run: as §1

USP28 = target: T3, USP28 (UniProt Q96RU2)
T3 sequence (whole entry): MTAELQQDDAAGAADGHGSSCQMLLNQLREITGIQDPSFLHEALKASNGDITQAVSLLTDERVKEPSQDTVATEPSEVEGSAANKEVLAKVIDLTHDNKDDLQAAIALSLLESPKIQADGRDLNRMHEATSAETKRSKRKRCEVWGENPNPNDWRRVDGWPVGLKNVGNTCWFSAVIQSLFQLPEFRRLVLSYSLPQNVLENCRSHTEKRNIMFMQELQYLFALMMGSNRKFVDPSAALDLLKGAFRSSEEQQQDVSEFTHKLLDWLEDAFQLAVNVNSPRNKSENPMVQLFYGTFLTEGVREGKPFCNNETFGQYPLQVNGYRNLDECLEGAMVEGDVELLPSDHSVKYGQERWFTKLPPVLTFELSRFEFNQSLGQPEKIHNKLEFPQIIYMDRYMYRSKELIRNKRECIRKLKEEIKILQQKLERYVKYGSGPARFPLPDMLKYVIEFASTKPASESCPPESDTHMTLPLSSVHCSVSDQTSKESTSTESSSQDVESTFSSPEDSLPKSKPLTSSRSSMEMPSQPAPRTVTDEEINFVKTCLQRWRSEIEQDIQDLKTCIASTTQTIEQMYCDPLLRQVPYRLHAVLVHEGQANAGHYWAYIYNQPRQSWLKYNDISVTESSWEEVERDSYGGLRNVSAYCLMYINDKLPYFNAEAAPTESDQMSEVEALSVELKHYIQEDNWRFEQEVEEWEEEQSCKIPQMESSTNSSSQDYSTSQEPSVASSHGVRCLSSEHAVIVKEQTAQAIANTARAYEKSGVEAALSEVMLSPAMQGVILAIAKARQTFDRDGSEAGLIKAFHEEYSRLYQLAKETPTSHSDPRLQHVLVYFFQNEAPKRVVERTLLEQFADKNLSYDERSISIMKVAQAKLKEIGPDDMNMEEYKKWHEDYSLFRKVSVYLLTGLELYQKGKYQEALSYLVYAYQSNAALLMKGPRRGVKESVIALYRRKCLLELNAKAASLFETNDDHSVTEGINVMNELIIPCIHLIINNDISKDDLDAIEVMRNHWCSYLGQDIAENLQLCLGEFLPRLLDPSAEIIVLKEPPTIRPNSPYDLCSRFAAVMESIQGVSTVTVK
How it was run: as §1

Measured: log2 ratio of Biotin-Ahx-Ub-VS probe labelling

USP24, sequence (Q9UPU5 whole entry): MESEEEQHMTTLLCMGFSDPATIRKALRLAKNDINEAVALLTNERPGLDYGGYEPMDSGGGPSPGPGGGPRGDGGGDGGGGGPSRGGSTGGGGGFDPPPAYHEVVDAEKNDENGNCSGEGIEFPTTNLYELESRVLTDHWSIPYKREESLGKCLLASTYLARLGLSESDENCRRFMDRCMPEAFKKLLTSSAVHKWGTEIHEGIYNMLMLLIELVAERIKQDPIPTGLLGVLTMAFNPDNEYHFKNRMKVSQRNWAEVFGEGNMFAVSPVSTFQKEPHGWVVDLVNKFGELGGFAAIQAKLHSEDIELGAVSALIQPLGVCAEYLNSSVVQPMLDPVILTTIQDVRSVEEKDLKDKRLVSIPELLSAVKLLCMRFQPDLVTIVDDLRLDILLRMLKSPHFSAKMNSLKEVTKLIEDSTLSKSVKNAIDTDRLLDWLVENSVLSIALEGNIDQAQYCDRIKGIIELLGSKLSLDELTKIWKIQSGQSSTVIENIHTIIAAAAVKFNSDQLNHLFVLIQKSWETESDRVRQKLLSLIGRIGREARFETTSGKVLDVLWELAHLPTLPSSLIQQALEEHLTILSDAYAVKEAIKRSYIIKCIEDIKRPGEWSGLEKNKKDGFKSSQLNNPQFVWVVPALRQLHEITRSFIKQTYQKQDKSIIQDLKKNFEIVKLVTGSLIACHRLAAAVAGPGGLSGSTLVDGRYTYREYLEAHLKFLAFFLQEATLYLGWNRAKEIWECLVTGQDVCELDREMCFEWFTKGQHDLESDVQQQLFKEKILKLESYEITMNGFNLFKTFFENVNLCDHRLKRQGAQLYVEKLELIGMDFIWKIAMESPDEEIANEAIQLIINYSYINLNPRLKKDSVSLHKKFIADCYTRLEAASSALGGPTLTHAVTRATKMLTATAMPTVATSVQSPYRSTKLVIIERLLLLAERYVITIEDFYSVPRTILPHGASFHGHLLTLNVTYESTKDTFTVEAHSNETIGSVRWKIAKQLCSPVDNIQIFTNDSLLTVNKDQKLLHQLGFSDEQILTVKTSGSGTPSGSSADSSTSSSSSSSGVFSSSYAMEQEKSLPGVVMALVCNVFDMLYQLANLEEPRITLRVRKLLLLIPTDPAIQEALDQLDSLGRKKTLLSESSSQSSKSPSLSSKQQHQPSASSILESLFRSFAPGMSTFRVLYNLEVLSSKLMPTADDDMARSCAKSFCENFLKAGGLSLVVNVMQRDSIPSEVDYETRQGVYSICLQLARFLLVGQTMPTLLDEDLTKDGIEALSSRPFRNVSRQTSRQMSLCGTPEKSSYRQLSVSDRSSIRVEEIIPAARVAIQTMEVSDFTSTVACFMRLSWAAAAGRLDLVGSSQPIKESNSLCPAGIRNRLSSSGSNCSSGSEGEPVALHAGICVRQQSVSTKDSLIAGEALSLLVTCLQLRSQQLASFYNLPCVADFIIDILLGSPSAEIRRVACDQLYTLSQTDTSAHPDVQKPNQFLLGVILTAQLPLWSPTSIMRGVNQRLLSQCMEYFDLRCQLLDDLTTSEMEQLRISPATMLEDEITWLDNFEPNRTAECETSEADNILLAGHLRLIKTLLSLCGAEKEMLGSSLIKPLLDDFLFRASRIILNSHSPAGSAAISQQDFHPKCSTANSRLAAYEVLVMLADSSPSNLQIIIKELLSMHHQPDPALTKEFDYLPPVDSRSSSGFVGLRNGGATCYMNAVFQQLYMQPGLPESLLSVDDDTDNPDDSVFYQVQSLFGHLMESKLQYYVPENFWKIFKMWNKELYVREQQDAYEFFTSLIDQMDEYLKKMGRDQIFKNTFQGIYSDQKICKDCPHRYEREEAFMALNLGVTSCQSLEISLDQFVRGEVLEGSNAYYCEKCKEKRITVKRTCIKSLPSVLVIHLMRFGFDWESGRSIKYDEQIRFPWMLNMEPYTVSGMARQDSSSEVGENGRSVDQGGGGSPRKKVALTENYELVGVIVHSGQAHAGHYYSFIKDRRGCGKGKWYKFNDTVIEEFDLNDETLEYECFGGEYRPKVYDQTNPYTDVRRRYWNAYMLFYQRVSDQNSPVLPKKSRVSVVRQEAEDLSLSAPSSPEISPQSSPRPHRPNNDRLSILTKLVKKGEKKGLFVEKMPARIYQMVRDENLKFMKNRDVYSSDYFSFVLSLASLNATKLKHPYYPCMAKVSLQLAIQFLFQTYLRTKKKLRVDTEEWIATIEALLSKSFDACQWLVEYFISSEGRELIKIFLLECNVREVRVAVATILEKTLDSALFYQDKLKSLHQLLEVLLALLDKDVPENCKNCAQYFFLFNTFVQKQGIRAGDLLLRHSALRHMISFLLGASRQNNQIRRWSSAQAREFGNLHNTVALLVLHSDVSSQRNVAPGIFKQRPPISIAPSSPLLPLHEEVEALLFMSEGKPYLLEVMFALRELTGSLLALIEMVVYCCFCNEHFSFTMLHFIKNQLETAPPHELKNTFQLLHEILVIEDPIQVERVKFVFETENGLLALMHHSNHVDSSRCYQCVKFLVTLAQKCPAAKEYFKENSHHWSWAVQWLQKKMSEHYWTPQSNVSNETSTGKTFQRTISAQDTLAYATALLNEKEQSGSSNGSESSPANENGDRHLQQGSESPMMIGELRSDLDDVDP

Cc1cccc(NC(=O)[C@@H]2CCCN2C(=O)CCl)n1
inactive: USP19 -0.349 | USP24 -0.45 | USP25 -0.327 | USP28 -0.61
